The list is not random: actives were taken first. Their share in the collection is about 12%.
Lassa entry inh – blocks Lassa virus binding to or entry into cells; Lassa virus pseudotype entry inhibition, cell reporter; Potency, µM (highest dose often 37.9 µM), for the others: at the top dose activity change, negative = inhibition, hits mostly inhibitors; hit rate 1.2% among 300,000; calls by dose curve; tested in HEK293 cells; also: potency is read from the fitted curve at half-maximal effect; % is scaled to controls: 0 for no effect and ±100 for the full control effect; nearly all actives have a fitted effect of over 50% in size
MARV entry inh – inhibitors of Marburg virus binding or cell entry; hit rate 1.8% among 300,000; Marburg virus pseudotyped entry inhibition, cell reporter; Potency, µM (series often up to 37.8 µM), inactives show at the top dose activity change, negative = inhibition, actives largely listed as inhibitors; AID 540276; calls by dose curve; tested in HEK293 cells; also: potency is read from the fitted curve at half-maximal effect; % is scaled to controls: 0 for no effect and ±100 for the full control effect
CHX counter – affects cycloheximide protein synthesis inhibition readout, counter-screen; cell reporter, cycloheximide protein synthesis inhibition counterscreen; max response, %; hit rate 12% among 300,000; AID 2314; in the data active = max response mostly above about 13%, no sharp cut-off; inactive = mostly below about 14%; also: read at 38.3 µM for the half of the compounds with a filed dose; 0% is about no effect
Shiga toxin inh – inhibitors of Shiga toxin in Vero cells. Vero cells, Shiga toxin protein synthesis inhibition reporter. inhibition, % at 38.7 µM. hit rate 9.2% among 290,000; in the data active = inhibition mostly above about 28%, no sharp cut-off; inactive = mostly below about 43%; also: 0% is about no effect
Starred values were filed as active, the others as inactive; ? = inconclusive; / = not tested or not shown; [ ] = remark or other dose.

SMILES	Lassa entry inh	MARV entry inh	CHX counter	Shiga toxin inh
Nc1nc(SCC(=O)Nc2ccccc2)nc2nc3c(cc12)CCCC3	?	-5%	17*	63*
COc1cc(C2C(C#N)=C(N)N(N(C)C)C3=C2C(=O)CCC3)ccc1O (centres undefined)	2%[46.1 µM]	?	-1	-4
CC(=O)c1ccc(COC(=O)c2cc3ccccc3oc2=O)cc1	/	/	25*	22
CCOC(=O)C1=C(CCl)NC(=O)N(C(C)=O)C1c1ccccc1 (centres undefined)	?	-22%[14.2 µM]	/	/
COCCNC(=O)c1cc(-c2ccc3c(c2)OCO3)on1	?	-2%	29*	98*
CCN(CC)S(=O)(=O)c1ccc(OC)c(NC(=O)C2CC(=O)N(c3ccc(C)cc3)C2)c1 (centres undefined)	1%	3%[46.1 µM]	-6	-4
c1ccc(-n2ncc3c(N4CCC5(CC4)OCCO5)ncnc32)cc1	?	?	19	60
Nc1cc(-c2ccc(Br)cc2)[nH]n1	2%	8%	11*	25
S=C(NCCc1ccccc1)N1CCN(C(=S)NCCc2ccccc2)CC1	1%[46.1 µM]	?	/	/
Cc1ccc(-c2csc(=Nc3ccccc3)n2CCCO)cc1	-8%[46.1 µM]	-4%[46.1 µM]	/	/
Cc1ccc(SCC(=O)Nc2ccc(N3CCN(C)CC3)c(F)c2)cc1	?	-1%	48*	90*
CCOC(=O)c1ccc(COC(=O)c2cc3ccccc3oc2=O)o1	0%	12%	28*	40
CCCCN1C(=O)N(C)C2NC(=S)NC21 (centres undefined)	/	/	-2	12
CCn1c(SCC(=O)Nc2nccs2)nnc1-c1cccnc1	/	/	31*	19
CCN1C(=O)NC(c2cccc(F)c2)C(C(=O)OC)=C1C (centres undefined)	/	19%[14.2 µM]	/	/
O=C(N/N=C/c1ccc2c(c1)OCO2)c1ccc(Cl)cc1Cl	-24%[46.1 µM]	?	15*	18
CCSc1nc2sc3c(c2c2[n+]1CC(CBr)O2)CCCC3 (centres undefined)	-6%	?	17*	36
CCn1c(C)c(C)c2cc(C(=O)NCCc3ccco3)ccc21	/	/	16	36*
COc1ccc(C(=O)CSc2nnc3ccccn23)cc1OC	6%	15%	22*	45
Cc1ccc(NC(=O)COc2ccccc2)cc1Cl	18%[46.1 µM]	?	17*	102*
O=C(Nc1cccnc1)Nc1ccc(F)c(Cl)c1	17%	0%	15*	26
COCC1CCN(C(=O)c2oc3c(F)cccc3c2C)C1 (centres undefined)	/	/	23*	33*
CC(=O)Nc1ccc(C(=O)NCC2CCCCC2)cc1	/	/	20*	16
COc1cc(/C=C2\SC(=S)N(CCC(=O)N3CCCCC3)C2=O)cc(OC)c1OC	?	?	-2	-4
CCCCC(=O)Nc1ncc(Br)s1	8%	26%	11*	32
SMILES	Lassa entry inh	MARV entry inh	CHX counter	Shiga toxin inh
CCOC(=O)N1CCN(S(=O)(=O)N2CCCC(C(=O)NCCc3ccc(C)cc3)C2)CC1 (centres undefined)	/	/	-2	-8
COc1ccccc1NC(=O)CN(Cc1ccco1)C(=O)c1ccc(Cl)nc1	/	/	-2	32
Cc1cccc(NC(=O)CCNC(=O)c2ccccc2Cl)n1	0%[46.1 µM]	24%[46.1 µM]	6	0
Cc1cccc(N2CCN(C(=O)c3ccc4c(c3)CCN4S(C)(=O)=O)CC2)c1C	/	/	-2	-3
C[C@@H]1Cc2ccccc2N1NC(=O)c1ccc(Cl)c(S(N)(=O)=O)c1	/	5%	/	/
O=C(CCl)N(CCc1ccccc1)CCc1ccccc1	?	?	19	-3
COc1ccc(C)c2sc(=NC(=O)c3cccc(N4C(=O)CCC4=O)c3)n(C)c12	/	/	20*	27
COc1ccc(OC)c(N2Cc3cc(C)c(C)cc3C2)c1	-22%	?	14*	18
Cc1c(CC(=O)N2CCC(C(N)=O)CC2)c(=O)oc2cc3c(cc12)CCC1(CCCCC1)O3	/	/	-1	-3
O=C(O)c1ccccc1Nc1ccccc1C(=O)O	2%	8%	2	-8
COc1ccc(CCNC(=O)C(=O)NCC2OCCN2S(=O)(=O)c2ccccc2)cc1 (centres undefined)	/	/	-1	-2
C=CCn1c(SCC(C)=O)nc2scc(-c3ccc(C)o3)c2c1=O	-12%	24%	20*	19*
CC(C)(Oc1ccc(Cl)cc1)C(=O)NCC1CCCO1 (centres undefined)	-5%	2%[46.1 µM]	/	/
C=CCOc1ccc(CNc2nccs2)cc1	8%	26%	22*	55*
